Assay results: PubChem BioAssay (NCI)
Values joined by “and” are separate entries in the source; they are usually repeats but may differ in a detail not shown here. Identical values can stand only once. About 83,000 compounds went through this panel and 20% of them were active in at least one assay; those are over-represented in the sample as a whole.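 Assay: single dose, 48 h. Readout: percent growth (0 = no net growth; negative = cell death). Active: <10.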 Values without a mark were called inactive. Active and inactive are the calls of the source.

Assays:
Assay in all cases: NCI-60 one-dose screen, 48 h (100 = growth as untreated, 0 = no growth, -100 = all killed)
Conditions in all cases: 10 µM unless noted
NCI-H23 lung = test system: NCI-H23 lung
NCI-H226 lung = test system: NCI-H226 lung
NCI-H322M lung = test system: NCI-H322M lung
HOP-62 NSCLC = test system: HOP-62 NSCLC
NCI-H460 lung = test system: NCI-H460 lung
HOP-92 NSCLC = test system: HOP-92 NSCLC
NCI-H522 lung = test system: NCI-H522 lung
A549/ATCC NSCLC = test system: A549/ATCC NSCLC
786-0 renal = test system: 786-0 renal
COLO 205 colon = test system: COLO 205 colon

Row | Structure (SMILES) | growth (NCI-H23 lung) | growth (NCI-H226 lung) | growth (NCI-H322M lung) | growth (HOP-62 NSCLC) | growth (NCI-H460 lung) | growth (HOP-92 NSCLC) | growth (NCI-H522 lung) | growth (A549/ATCC NSCLC) | growth (786-0 renal) | growth (COLO 205 colon)
1 | c1ccc2c(c1)Nc1cc3ccccc3cc1N2 | 30.3% | 80.5% | 48.5% | 41.4% | 51.7% | 85% | -14.7% (active) | 41.5% | 66.6% | -43.7% (active)
2 | O=Nc1ccccc1N=O | 71.9% | 88.5% | 84.2% | 96% | 93.5% | 107% | -60.8% (active) | 86.2% | 116% | 83.4%
3 | CCN1/C(=C\c2cc[n+](CC)c3ccccc23)C=Cc2ccccc21 | 12.7% | 19.6% | 25.4% | 18.7% | -32.8% (active) | -21.9% (active) | 12.4% | 18.9% | 25% | -35.2% (active)
4 | OC(CNc1ccnc2cc(Cl)ccc12)CNc1ccnc2cc(Cl)ccc12 | 72% | 39.3% | 52.1% | 98.7% | 63.5% | 77.6% | -3.14% (active) | 95.3% | 95.5% | -55.4% (active)
5 | N#Cc1ccc([N+](=O)[O-])o1 | 112% | 94.1% | 106% | 96.7% | 107% | 93.1% | 77.1% | 75.7% | 102% | 104%
6 | CCC1OC(OC)C=CC1=O (stereo not given) | 106% | 103% | 108% | 98.2% | 108% | 90.1% | 95.5% | 102% | 99.9% | 103%
7 | O=C(O)C1C2CC3C(OC(=O)C31)C2Br (stereo not given) | 103% and 95.4% | 88.3% and 90.7% | 101% and 106% | 92.8% and 99.4% | 98.3% and 100% | 91% and 94.2% | 72.9% and 95.6% | 79.6% and 101% | 105% and 99% | 97.1% and 103%
8 | COc1ccc(N=N/N=c2\sc3cc(OC)ccc3n2C)cc1 | 79.6% | 81.8% | 83.9% | 86.4% | 94.9% | 71.2% | 73.8% | 69.8% | 105% | 92.2%
9 | CNC(=O)N/N=C/c1ccc([N+](=O)[O-])o1 | 101% | 104% | 88.7% | 102% | 109% | 101% | 85.2% | 82.3% | 111% | 109%
10 | Oc1ccc(/C=N/NC(=S)Nc2ccccc2)nc1 | 14.9% | 5.69% (active) | 21.2% | 12.2% | 2.79% (active) | -0.553% (active) | -14.2% (active) | 11.5% | -21% (active) | 24.4%
11 | Cc1cc(C(C)(CC(C)C)c2ccc(O)c(C)c2)ccc1O | 108% | 93% | 94.6% | 104% | 104% | 88.3% | 92.6% | 81.5% | 102% | 125%
12 | C1=C(c2ccccc2)C(c2ccc(OCCN3CCCCC3)cc2)Oc2ccccc21 (stereo not given) | 58.4% | 74.4% | 77.4% | 60.5% | -20.2% (active) | 59.3% | 24.7% | 59.2% | 55.6% | -55.1% (active)
13 | CC(=O)C(=Cc1ccc(C=C(C(C)=O)C(C)=O)cc1)C(C)=O | 4.19% (active) | -14.5% (active) | 102% | 83.2% | 36.2% | 81.6% | -53.9% (active) | 84.2% | 2.51% (active) | -70.9% (active)
